In the library only some 4% were active in any assay of this set; here they are far more common.
D1 agonist = human D1 receptor agonism. HEK293 T-REx D1 cells, calcium flux, agonist mode. activation, % at 2 µM. 360,000 compounds, 1% hits; further: 0% is about no effect
Target sequence (P21728 whole entry, looked up): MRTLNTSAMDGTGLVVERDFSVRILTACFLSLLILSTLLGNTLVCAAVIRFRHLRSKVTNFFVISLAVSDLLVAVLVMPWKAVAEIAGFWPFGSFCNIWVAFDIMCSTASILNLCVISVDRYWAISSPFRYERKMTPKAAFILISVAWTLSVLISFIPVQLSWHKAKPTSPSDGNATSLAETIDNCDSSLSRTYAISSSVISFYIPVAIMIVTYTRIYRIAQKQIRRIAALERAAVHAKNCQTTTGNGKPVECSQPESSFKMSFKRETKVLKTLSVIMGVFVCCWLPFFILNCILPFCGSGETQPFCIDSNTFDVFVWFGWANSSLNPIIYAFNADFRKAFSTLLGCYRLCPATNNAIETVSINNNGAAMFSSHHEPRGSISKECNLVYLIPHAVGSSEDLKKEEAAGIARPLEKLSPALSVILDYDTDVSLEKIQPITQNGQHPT
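Tetracycline-induced HEK293 TREx D1 cells, force-coupled to calcium signalling, were dye-loaded with a no-wash calcium kit. Compound was pin-added after a 10 s baseline. Fluorescence was read kinetically at 1 cycle/s for 180 s, with calcium rises flagged as agonism.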
D1 antag = human D1 dopamine receptor antagonism; P21728; HEK293 TREx D1 cells, calcium flux, dopamine EC80; hits give low values; activity change, negative = inhibition, % at 10 µM; 360,000 compounds, 3.2% hits; AID 504652; in the data active means activity change below about -30%; further: on the % scale 0 is the no-effect control and ±100 the full control effect
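HEK293 T-REx cells expressing inducible, force-coupled D1 receptor; no-wash Ca dye, 30–90 min RT. Cmpd → 180 s read at 1 Hz → EC80 DA → 180 s read.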
GRP78 ERSR act = inducers of ER stress response in human glioma cells; 420,000 compounds, 0.02% hits; AID 602332; U87-MG GRP78 promoter luciferase reporter, 16 h; Potency, µM, for inactives: at the top dose activation, most hits filed as activators; active means well fitted activation curve with a large enough effect; further: potency means the concentration at half of the fitted maximal effect; series mostly up to about 76 µM; % of control where 0% means no effect; nearly all actives have a fitted effect of over 35% in size
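Stably transfected U87-MG glioma cells carrying a GRP78-based luciferase sensor; 16 h compound incubation. Luminescence end-point read 10 min after Bright-Glo addition at room temperature.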
TRHR ag = agonists of human TRH receptor; 360,000 compounds, 0.18% hits; TRHR cells, calcium flux fluo-8, FDSS agonist mode; activation, % at 2 µM; P34981; further: 0% is about no effect
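Steps: seed TRHR cells overnight; add fluo-8 no-wash Ca dye, RT 30 min–1.5 h; record 10 s baseline; pin-transfer compounds; monitor fluorescence 1 cycle/s for the agonist window. Calcium increases flag candidate agonists.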
TRHR PAM = allosteric enhancers of human TRH receptor; P34981; TRHR cells, fluo-8 calcium fluorescence, EC20 TRH enhancement; enhancement, % at 2 µM; 360,000 compounds, 0.66% hits; in the data active means enhancement above about 30%; further: 0% is about no effect
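TRHR-expressing cells loaded with fluo-8 calcium dye were read kinetically (ex 480/em 530) during compound addition, then stimulated with an EC20 of TRH (10 nM final). Enhancement of the Gq-mediated intracellular calcium response was scored.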
D1 potentiator = enhances dopamine response at the human D1 receptor; potentiation, % at 10 µM; 360,000 compounds, 0.036% hits; HEK293 TREx D1 cells, calcium flux, dopamine EC20 potentiation; in the data active means potentiation above about 30%; further: 0% is about no effect
An asterisk follows results filed as active. Unless noted, no stated cut-off is given here; in the data, active means activation above about 30%; inactive means the rest.

Screening CCOc1ccc(S(=O)(=O)c2c(C(=O)c3ccccc3)cnc3cc4c(cc23)OCCO4)cc1 returned D1 agonist 6.8, D1 antag -2.0, GRP78 ERSR act 0.1%, TRHR ag 0.7, TRHR PAM -3.1 and D1 potentiator -0.2.
For CCCCn1cc(S(=O)(=O)c2ccc(C)cc2)c(=O)c2cc(F)c(N3CCCCC3)cc21 the results were D1 agonist 71.4*, D1 antag 11.6, GRP78 ERSR act -2.1%, TRHR ag -0.8, TRHR PAM 17.9 and D1 potentiator 1.4.
Screening Fc1ccc(CCN2CCN=C2Nc2ccccc2)cc1 returned D1 agonist 34.6*, D1 antag -14.8, GRP78 ERSR act 2.0%, TRHR ag 7.7, TRHR PAM -1.3 and D1 potentiator -8.0.
Screening CC(Cc1ccccc1)C(=O)N1CCN(C)CC1 (configuration not stated) returned D1 agonist -0.3, D1 antag 14.8, GRP78 ERSR act -2.6%, TRHR ag 0.3, TRHR PAM 4.2 and D1 potentiator 3.2.
Screening O=C(CCC1CCCN(Cc2ccc3c(c2)OCCO3)C1)NCc1ccccc1F (configuration not stated) returned D1 agonist 0.8, D1 antag 7.0, GRP78 ERSR act -2.6%, TRHR ag 0.0, TRHR PAM 0.1 and D1 potentiator -9.4.
`COCCn1c(N)c(C(=O)NS(=O)(=O)c2ccc(C)cc2)c(=O)[nH]c1=O` gave D1 agonist 7.3, D1 antag -31.8*, GRP78 ERSR act 0.2%, TRHR ag 0.1, TRHR PAM -3.5 and D1 potentiator 1.1.
`CCC1Sc2ccccc2N(CC(=O)NC2CC2)C1=O` (configuration not stated) gave D1 agonist -1.0, D1 antag -74.1*, GRP78 ERSR act -4.4%, TRHR ag 0.0, TRHR PAM -0.1 and D1 potentiator -5.6.
CCOC(=O)C1=CCN(S(=O)(=O)c2ccccc2C)C1c1cccc(F)c1 (configuration not stated) was read as GRP78 ERSR act -3.9%.
O=C(c1cccc(F)c1)N1CCCc2ccccc21 was read as D1 agonist 0.0, D1 antag -1.8, GRP78 ERSR act -1.6%, TRHR ag -0.7, TRHR PAM -14.8 and D1 potentiator -0.7.
`O=C1NC(CCc2ccccc2)C(=O)N1Cc1cccc2ccccc12` (configuration not stated) gave D1 agonist 10.9, D1 antag -4.3, GRP78 ERSR act 0.1%, TRHR ag -0.9, TRHR PAM 1.2 and D1 potentiator -9.8.
For CC1CC(C)CN(C(=O)COC(=O)c2ccc3ccccc3n2)C1 (configuration not stated) the results were D1 agonist 7.6, D1 antag -37.4*, GRP78 ERSR act -4.0%, TRHR ag 0.2, TRHR PAM 6.0 and D1 potentiator -1.5.
Screening CN1C(=O)NC(c2ccc([N+](=O)[O-])cc2)C2=C1CC(C)(C)CC2=O (configuration not stated) returned D1 agonist 0.8, D1 antag 3.5, GRP78 ERSR act -3.6%, TRHR ag 1.1, TRHR PAM 8.1 and D1 potentiator -6.8.
COc1cc(C(=O)NC2CC3CCCC(C2)N3Cc2ccccc2)cc(OC)c1OC (configuration not stated) was read as D1 agonist 4.0, D1 antag 0.0, GRP78 ERSR act -1.3%, TRHR ag 0.5, TRHR PAM 6.3 and D1 potentiator -4.6.
`CCOC(=O)C1CCCN(C(=O)c2ccc3c(c2)N(Cc2ccccc2F)C(=O)c2ccccc2S3=O)C1` (configuration not stated) gave D1 agonist 2.1, D1 antag -35.7*, GRP78 ERSR act 1.3%, TRHR ag 0.1, TRHR PAM -3.2 and D1 potentiator 0.5.
Screening Cc1ccc(N2CC(=O)N(NC(=O)c3sc4nc(C)cc(C)c4c3N)CC2=O)cc1 returned D1 agonist 3.3, D1 antag -4.0, GRP78 ERSR act -10.7%, TRHR ag 0.3, TRHR PAM 37.5* and D1 potentiator 1.9.
For NC(=O)CC(NC(=O)Cc1ccc(Br)cc1)c1ccc(NCc2ccc(F)cc2)c([N+](=O)[O-])c1 (configuration not stated) the results were D1 agonist 13.0, D1 antag 2.4, GRP78 ERSR act -6.9%, TRHR ag 0.5, TRHR PAM 0.6 and D1 potentiator 1.4.
`N#CCCn1nc(-c2ccc([N+](=O)[O-])cc2)cc1Nc1ccccc1NC(=O)C(F)(F)F` gave D1 agonist 31.3*, D1 antag -26.8, GRP78 ERSR act -3.8%, TRHR ag 0.7, TRHR PAM 6.1 and D1 potentiator -7.6.
`CN(C)C(=O)C(CCN1CCC(O)(c2ccc(Cl)cc2)CC1)(c1ccccc1)c1ccccc1` gave D1 agonist 39.9*, D1 antag -21.3, GRP78 ERSR act -8.3%, TRHR ag 1.0, TRHR PAM -8.7 and D1 potentiator -5.8.
For COCCN(C(=O)c1snc(C(N)=O)c1N)C(C(=O)NC1CCCC1)c1cc(OC)c(OC)c(OC)c1 (configuration not stated) the results were D1 agonist 1.4, D1 antag 3.1, GRP78 ERSR act -5.0%, TRHR ag 0.5, TRHR PAM 0.3 and D1 potentiator -4.2.
`O=C(c1cc(-c2cccs2)on1)N1CCN(c2ccc(F)cc2)CC1` gave D1 agonist 1.2, D1 antag -17.1, GRP78 ERSR act -9.4%, TRHR ag -0.2, TRHR PAM -5.8 and D1 potentiator -7.5.
COc1ccccc1NC(=O)CSc1nnc(Cc2cccn2C)n1CCc1ccccc1 was read as D1 agonist 3.2, D1 antag -31.1*, GRP78 ERSR act -2.9%, TRHR ag 0.1, TRHR PAM -8.6 and D1 potentiator -7.0.
Screening O=C(O)C(c1ccccc1)N1C(=O)/C(=C\c2ccc(-c3ccccc3Cl)o2)SC1=S (configuration not stated) returned D1 agonist 0.0, D1 antag 9.4, GRP78 ERSR act 2.3%, TRHR ag -1.9, TRHR PAM 2.8 and D1 potentiator -0.1.
Screening CC(C)CN(c1ccccc1)S(=O)(=O)c1nnc(NC(=O)C(C)C)s1 returned D1 agonist 3.2, D1 antag -40.6*, GRP78 ERSR act -3.0%, TRHR ag 0.5, TRHR PAM 0.3 and D1 potentiator -3.9.
For O=C(Nc1cccc(Cl)c1)c1cc(-c2ccc3c(c2)OCCO3)on1 the results were D1 agonist -2.6, D1 antag -0.2, GRP78 ERSR act -6.1%, TRHR ag -2.7, TRHR PAM -1.2 and D1 potentiator 0.5.
`CCO[C@@H]1OC(C(N)=O)=C[C@H](c2ccc3c(c2)OCO3)[C@H]1CCCO` gave D1 agonist -5.0, D1 antag -33.9*, GRP78 ERSR act -1.0%, TRHR ag 0.1, TRHR PAM 4.0 and D1 potentiator 2.5.
Cc1cccc(C)c1N1C(=O)CC(N(O)c2ccccc2)C1=O (configuration not stated) was read as D1 agonist 5.9, D1 antag -31.0*, GRP78 ERSR act -6.7%, TRHR ag 1.6, TRHR PAM -3.1 and D1 potentiator -7.5.
For COC(=O)c1scc(C)c1NC(=O)c1ccccc1F the results were D1 agonist 0.7, D1 antag -37.1*, GRP78 ERSR act -3.4%, TRHR ag -1.6, TRHR PAM 17.9 and D1 potentiator -3.5.
For N#C/C(=C\c1cccnc1)C(=O)Nc1cccc(Cl)c1 the results were D1 agonist 7.2, D1 antag -6.7, GRP78 ERSR act -0.3%, TRHR ag -1.2, TRHR PAM 7.6 and D1 potentiator -1.6.
